Holding throughout (assay): DAPPL (digital affinity profiling via proximity ligation, sequencing); 10 mM Tris-HCl pH 7.5, 50 mM NaCl, 1 mM DTT, 4% glycerol, room temperature, 30 min; GST-TFs on glutathione beads, 16-mer random dsDNA library, 0.1% formaldehyde crosslink after washing; high values mean tight binding
Assay [1] deals with T1, FEV (Homo sapiens, UniProt Q99581 1-238).
T1 sequence: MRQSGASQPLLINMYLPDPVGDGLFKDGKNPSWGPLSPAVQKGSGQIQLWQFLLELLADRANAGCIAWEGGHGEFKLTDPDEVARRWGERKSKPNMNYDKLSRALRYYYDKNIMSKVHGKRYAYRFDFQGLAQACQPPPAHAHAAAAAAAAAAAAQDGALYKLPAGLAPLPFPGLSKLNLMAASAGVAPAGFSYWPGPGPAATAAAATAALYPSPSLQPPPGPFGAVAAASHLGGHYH
The conditions noted are these: protein: recombinant; tags: N-terminal GST; dsDNA, one strand shown. The essentials:
(§1)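 Binding signal is given per hexamer as its read frequency for a factor divided by its frequency in the tag-only sample. GST-fused human transcription factors were expressed in yeast, captured on glutathione beads, barcoded with DNA and pooled with that sample, then incubated with 200 nmole of a 16-mer random double-stranded DNA library in Tris/NaCl/DTT/glycerol buffer for 30 min at room temperature. The pools were then washed, crosslinked, proximity-ligated, amplified by PCR and sequenced on an Illumina NextSeq500.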

Assay [2] concerns the target ETV5 (Homo sapiens, UniProt P41161 1-510). To be noted: protein: recombinant; tags: N-terminal GST; dsDNA, one strand shown. The procedure, abridged:
as §1

Assay [3] has as its target HSF1 (Homo sapiens, UniProt Q00613 1-529). To be noted: protein: recombinant; tags: N-terminal GST; chain copies: 3; dsDNA, one strand shown. The procedure, abridged: as §1
Assay [4] addresses T2, SPIC (Homo sapiens, UniProt Q8N5J4 1-248).
T2 sequence: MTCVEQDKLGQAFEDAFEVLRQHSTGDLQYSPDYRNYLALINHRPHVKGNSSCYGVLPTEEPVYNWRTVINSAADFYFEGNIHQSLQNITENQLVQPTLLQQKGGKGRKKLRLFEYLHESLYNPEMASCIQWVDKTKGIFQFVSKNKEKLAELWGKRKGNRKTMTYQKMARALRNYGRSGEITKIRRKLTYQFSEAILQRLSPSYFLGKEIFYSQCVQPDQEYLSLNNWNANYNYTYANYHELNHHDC
To be noted: protein: recombinant; tags: N-terminal GST; dsDNA, one strand shown. The procedure, abridged:
as §1

Assay [5] addresses ELF4 (Homo sapiens, UniProt Q99607 1-663). The conditions noted are these: protein: recombinant; tags: N-terminal GST; dsDNA, one strand shown. The procedure, abridged:
as §1

The target of assay [6] is T3, ELK4 (Homo sapiens, UniProt P28324-2 1-405).
T3 sequence: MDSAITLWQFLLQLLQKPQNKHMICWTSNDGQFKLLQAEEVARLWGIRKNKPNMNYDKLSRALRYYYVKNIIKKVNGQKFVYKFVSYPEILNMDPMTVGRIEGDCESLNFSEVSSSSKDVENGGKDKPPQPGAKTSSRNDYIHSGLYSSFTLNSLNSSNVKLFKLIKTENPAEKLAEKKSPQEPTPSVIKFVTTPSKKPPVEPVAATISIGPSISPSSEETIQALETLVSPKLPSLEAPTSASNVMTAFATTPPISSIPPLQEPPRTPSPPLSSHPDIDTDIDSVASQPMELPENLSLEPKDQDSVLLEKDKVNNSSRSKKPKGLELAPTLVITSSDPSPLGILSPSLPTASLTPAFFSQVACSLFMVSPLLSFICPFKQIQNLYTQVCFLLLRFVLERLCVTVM
To be noted: protein: recombinant; tags: N-terminal GST; dsDNA, one strand shown. The procedure, abridged:
as §1

Assay [7] has as its target T4, ETV2 (Homo sapiens, UniProt O00321 1-342).
T4 sequence: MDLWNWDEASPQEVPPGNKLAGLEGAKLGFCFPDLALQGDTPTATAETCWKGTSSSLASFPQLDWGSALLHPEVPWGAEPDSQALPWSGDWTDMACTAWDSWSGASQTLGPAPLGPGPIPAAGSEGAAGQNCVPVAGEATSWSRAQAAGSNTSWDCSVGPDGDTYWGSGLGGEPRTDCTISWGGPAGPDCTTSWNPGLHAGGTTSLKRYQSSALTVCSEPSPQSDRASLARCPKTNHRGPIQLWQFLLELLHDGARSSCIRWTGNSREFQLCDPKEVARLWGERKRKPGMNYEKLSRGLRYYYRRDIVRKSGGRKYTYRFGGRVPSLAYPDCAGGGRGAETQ
The conditions noted are these: protein: recombinant; tags: N-terminal GST; dsDNA, one strand shown. The procedure, abridged: as §1

The target in assay [8] is T5, ELF3 (Homo sapiens, UniProt P78545 1-371).
T5 sequence: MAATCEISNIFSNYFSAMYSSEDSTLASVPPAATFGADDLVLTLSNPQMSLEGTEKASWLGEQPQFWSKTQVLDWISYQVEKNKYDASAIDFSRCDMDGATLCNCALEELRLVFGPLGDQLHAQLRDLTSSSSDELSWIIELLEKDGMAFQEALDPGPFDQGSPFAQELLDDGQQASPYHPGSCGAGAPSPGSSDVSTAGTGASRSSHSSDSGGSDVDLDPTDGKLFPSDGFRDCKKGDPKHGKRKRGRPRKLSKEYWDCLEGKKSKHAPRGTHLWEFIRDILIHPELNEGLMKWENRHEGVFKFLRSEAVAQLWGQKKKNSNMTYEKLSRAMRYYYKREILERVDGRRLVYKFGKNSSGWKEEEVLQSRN
To be noted: protein: recombinant; tags: N-terminal GST; dsDNA, one strand shown. The procedure, abridged:
as §1

Assay [9] addresses CRX (Homo sapiens, UniProt O43186 1-299). To be noted: protein: recombinant; tags: N-terminal GST; dsDNA, one strand shown. The essentials: as §1
Assay [10] deals with ETV1 (Homo sapiens, UniProt P50549 1-477). The conditions noted are these: protein: recombinant; tags: N-terminal GST; dsDNA, one strand shown. The procedure, abridged:
as §1

Assay [11] deals with T6, ERF (Homo sapiens, UniProt P50548 1-548).
T6 sequence: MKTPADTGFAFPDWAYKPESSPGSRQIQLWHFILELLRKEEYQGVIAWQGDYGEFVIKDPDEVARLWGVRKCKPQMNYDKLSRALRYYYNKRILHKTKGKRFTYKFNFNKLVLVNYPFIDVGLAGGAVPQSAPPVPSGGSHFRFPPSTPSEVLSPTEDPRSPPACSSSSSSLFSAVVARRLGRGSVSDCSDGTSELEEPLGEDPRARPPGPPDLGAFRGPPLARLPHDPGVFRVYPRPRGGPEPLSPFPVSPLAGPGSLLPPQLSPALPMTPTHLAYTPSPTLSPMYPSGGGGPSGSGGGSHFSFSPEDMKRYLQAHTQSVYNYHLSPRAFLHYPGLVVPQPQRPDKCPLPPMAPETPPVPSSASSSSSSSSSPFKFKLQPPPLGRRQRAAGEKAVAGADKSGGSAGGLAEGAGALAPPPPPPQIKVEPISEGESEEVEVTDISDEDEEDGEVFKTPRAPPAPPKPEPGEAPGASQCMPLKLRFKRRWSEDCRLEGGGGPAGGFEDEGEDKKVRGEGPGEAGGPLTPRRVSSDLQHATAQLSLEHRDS
The conditions noted are these: protein: recombinant; tags: N-terminal GST; dsDNA, one strand shown. The procedure, abridged:
as §1

Assay [12] has as its target T7, ETV3L (Homo sapiens, UniProt Q6ZN32 1-361).
T7 sequence: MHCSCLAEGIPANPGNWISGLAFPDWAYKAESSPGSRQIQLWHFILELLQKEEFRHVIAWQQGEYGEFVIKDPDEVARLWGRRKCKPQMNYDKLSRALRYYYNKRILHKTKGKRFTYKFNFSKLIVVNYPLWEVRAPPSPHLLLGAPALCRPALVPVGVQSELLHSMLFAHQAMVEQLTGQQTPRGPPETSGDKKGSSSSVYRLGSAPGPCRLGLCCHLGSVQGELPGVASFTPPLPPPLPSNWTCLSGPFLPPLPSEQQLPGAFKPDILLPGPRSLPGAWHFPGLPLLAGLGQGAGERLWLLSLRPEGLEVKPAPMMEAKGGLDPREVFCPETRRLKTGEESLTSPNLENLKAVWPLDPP
The conditions noted are these: protein: recombinant; tags: N-terminal GST; dsDNA, one strand shown. The procedure, abridged: as §1

The target of assay [13] is T8, ETS2 (Homo sapiens, UniProt P15036 1-469).
T8 sequence: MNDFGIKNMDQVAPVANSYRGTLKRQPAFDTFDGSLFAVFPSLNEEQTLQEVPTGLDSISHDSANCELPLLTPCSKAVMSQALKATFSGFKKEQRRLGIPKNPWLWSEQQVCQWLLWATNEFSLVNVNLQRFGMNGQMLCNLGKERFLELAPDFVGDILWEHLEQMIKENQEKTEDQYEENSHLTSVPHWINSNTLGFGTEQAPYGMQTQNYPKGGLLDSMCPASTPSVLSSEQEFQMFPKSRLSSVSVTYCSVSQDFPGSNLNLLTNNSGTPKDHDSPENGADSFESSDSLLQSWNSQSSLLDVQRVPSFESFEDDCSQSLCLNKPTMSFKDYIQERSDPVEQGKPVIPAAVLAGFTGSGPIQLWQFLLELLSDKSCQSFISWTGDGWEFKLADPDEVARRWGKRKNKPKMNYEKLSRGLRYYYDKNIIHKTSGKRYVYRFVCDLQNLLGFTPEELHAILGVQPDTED
To be noted: protein: recombinant; tags: N-terminal GST; dsDNA, one strand shown. The essentials: as §1

Assay [14] concerns the target T9, SPDEF (Homo sapiens, UniProt O95238 1-335).
T9 sequence: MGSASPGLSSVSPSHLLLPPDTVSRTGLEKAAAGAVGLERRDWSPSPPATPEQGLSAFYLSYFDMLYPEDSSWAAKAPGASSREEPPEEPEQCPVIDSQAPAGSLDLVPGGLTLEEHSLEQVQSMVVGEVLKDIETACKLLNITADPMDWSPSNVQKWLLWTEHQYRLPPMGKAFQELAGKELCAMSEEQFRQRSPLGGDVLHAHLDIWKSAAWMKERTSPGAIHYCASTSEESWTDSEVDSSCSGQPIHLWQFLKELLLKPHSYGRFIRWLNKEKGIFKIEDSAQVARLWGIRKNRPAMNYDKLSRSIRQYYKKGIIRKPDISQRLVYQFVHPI
To be noted: protein: recombinant; tags: N-terminal GST; dsDNA, one strand shown. The essentials:
as §1

In assay [15] the target is T10, ETV7 (Homo sapiens, UniProt Q9Y603 1-341).
T10 sequence: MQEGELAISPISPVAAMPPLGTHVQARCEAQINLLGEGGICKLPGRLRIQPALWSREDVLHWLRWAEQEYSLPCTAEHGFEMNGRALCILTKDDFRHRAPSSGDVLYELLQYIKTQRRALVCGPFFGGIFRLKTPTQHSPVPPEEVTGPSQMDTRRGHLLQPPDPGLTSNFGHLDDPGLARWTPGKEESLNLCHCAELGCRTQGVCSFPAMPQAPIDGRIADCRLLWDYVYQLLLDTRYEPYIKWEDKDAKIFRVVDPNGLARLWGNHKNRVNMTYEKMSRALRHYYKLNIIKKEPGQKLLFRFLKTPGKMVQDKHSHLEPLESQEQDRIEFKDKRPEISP
To be noted: protein: recombinant; tags: N-terminal GST; dsDNA, one strand shown. The procedure, abridged:
as §1

Assay [16] deals with T11, ELF5 (Homo sapiens, UniProt Q9UKW6-2 1-255).
T11 sequence: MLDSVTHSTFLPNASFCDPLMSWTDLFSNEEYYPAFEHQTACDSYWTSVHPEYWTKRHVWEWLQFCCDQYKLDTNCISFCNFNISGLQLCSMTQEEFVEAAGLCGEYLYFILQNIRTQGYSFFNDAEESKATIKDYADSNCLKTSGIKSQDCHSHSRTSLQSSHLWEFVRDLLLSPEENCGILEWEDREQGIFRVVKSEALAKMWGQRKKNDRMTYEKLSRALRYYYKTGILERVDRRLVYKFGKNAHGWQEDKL
The conditions noted are these: protein: recombinant; tags: N-terminal GST; dsDNA, one strand shown. The procedure, abridged:
as §1

The target in assay [17] is T12, ETV3 (Homo sapiens, UniProt P41162-2 1-143).
T12 sequence: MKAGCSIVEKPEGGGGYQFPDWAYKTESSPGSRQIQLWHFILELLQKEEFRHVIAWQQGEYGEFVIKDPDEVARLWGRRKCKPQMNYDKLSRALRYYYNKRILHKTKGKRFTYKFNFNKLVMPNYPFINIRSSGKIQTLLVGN
To be noted: protein: recombinant; tags: N-terminal GST; dsDNA, one strand shown. The procedure, abridged:
as §1

In assay [18] the target is ETV6 (Homo sapiens, UniProt P41212 1-452). The conditions noted are these: protein: recombinant; tags: N-terminal GST; dsDNA, one strand shown. The procedure, abridged:
as §1

Drawing on paper PMC7862700, “An all-to-all approach to the identification of sequence-specific readers for epigenetic DNA modifications on cytosine”, this text covers binding signal for one sequence.

Chain of HSF1 (Q00613 whole entry): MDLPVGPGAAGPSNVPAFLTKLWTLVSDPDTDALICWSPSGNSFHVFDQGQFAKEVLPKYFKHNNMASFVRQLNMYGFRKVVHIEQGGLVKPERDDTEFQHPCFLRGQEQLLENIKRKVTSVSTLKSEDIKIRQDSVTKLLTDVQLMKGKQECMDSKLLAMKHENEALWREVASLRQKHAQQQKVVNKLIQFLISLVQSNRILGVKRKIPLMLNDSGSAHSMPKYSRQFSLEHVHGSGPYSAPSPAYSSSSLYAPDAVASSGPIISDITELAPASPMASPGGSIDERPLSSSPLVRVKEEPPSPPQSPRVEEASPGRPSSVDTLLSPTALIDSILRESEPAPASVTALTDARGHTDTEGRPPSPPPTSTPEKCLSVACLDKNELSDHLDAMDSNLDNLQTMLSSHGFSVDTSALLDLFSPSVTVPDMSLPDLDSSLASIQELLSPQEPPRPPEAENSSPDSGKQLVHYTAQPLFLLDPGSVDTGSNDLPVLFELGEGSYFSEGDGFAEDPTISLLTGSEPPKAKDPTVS
Chain of ETV5 (P41161 whole entry): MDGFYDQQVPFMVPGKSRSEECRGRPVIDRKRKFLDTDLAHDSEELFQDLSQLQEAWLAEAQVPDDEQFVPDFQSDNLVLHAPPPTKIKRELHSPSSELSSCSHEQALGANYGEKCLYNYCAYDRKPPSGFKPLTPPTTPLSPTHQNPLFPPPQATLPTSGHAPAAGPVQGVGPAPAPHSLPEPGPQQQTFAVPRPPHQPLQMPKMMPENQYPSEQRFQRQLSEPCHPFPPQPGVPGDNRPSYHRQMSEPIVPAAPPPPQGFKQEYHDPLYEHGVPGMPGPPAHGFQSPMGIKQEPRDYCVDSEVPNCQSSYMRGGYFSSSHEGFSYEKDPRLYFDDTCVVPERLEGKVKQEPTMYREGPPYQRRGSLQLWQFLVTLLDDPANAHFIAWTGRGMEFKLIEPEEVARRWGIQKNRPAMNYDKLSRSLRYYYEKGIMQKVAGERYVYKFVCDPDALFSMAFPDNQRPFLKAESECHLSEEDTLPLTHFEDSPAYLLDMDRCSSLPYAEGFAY
Chain of ETV6 (P41212 whole entry): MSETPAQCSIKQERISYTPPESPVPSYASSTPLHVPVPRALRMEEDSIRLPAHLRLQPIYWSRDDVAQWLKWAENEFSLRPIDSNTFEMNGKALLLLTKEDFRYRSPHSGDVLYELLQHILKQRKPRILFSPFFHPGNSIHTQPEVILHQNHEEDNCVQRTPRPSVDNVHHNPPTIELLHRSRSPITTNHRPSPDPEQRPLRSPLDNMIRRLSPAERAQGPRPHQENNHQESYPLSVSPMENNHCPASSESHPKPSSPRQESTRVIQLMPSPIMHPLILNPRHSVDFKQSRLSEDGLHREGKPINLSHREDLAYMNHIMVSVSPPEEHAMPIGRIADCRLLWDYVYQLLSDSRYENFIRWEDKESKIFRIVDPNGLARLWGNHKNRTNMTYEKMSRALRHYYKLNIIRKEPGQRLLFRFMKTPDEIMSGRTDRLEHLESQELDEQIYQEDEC
Chain of CRX (O43186 whole entry): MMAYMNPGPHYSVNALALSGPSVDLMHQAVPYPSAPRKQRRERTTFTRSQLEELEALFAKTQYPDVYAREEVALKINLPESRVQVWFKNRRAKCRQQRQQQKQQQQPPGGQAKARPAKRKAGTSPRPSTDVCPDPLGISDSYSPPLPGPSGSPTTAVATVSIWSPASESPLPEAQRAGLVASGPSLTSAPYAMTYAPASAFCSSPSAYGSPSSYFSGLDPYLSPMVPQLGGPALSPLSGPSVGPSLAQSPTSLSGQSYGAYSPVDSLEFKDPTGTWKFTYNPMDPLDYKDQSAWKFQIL
Chain of ELF4 (Q99607 whole entry): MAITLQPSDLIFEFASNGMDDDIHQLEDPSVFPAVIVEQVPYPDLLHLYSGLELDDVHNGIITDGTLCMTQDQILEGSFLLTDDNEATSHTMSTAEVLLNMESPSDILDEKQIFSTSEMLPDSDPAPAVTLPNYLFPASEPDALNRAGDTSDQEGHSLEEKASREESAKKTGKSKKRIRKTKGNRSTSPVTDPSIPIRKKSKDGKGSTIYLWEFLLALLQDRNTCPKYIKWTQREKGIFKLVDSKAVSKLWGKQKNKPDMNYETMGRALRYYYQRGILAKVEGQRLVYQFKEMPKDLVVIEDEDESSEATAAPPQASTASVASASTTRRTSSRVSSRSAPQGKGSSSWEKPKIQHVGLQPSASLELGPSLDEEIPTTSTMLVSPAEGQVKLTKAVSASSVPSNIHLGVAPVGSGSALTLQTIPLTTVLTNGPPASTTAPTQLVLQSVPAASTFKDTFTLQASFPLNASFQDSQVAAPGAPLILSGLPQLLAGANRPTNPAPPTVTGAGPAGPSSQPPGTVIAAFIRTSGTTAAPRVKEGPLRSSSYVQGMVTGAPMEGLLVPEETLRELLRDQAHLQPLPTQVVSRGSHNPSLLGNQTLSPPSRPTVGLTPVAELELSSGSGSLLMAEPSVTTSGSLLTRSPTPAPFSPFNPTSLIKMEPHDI
Chain of ETV1 (P50549 whole entry): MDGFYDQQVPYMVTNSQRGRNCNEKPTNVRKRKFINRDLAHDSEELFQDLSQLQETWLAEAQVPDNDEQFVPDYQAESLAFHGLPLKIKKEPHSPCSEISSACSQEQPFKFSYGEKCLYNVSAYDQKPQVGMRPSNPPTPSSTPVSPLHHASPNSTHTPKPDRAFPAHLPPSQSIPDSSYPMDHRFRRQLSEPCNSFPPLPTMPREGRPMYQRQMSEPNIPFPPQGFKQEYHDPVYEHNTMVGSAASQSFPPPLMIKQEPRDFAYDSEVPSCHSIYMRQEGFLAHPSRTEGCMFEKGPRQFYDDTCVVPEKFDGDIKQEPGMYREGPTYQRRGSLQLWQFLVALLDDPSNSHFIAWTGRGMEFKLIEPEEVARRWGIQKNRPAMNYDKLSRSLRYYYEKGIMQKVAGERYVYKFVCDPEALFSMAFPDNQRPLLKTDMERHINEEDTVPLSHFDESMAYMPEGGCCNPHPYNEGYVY

For the sequence CATTCT, the binding signal is 1.29 fold enrichment (6-mer frequency, TF over GST control) in assay [1]; 1.28 fold enrichment (6-mer frequency, TF over GST control) in assay [2]; 2.56 fold enrichment (6-mer frequency, TF over GST control) in assay [3]; 1.31 fold enrichment (6-mer frequency, TF over GST control) in assay [4]; 1.37 fold enrichment (6-mer frequency, TF over GST control) in assay [5]; 1.36 fold enrichment (6-mer frequency, TF over GST control) in [6]. Also, the binding signal in assay [7] was 1.36 fold enrichment (6-mer frequency, TF over GST control); in [8], 1.22 fold enrichment (6-mer frequency, TF over GST control); in assay [9], 1.63 fold enrichment (6-mer frequency, TF over GST control); in assay [10] it was 1.31 fold enrichment (6-mer frequency, TF over GST control); in [11], 1.43 fold enrichment (6-mer frequency, TF over GST control); in [12], 1.31 fold enrichment (6-mer frequency, TF over GST control). Besides, the binding signal in assay [13] is 1.23 fold enrichment (6-mer frequency, TF over GST control); in assay [14], 1.24 fold enrichment (6-mer frequency, TF over GST control); in [15], 1.35 fold enrichment (6-mer frequency, TF over GST control); in assay [16], 1.27 fold enrichment (6-mer frequency, TF over GST control); in assay [17], 1.21 fold enrichment (6-mer frequency, TF over GST control); in [18], 1.34 fold enrichment (6-mer frequency, TF over GST control).
